# Records with an inconclusive call do not appear. The source made the active and inactive calls.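 How the source made its calls, unless noted: active means percent response above 42, roughly 3 SD of non-fluorescent test compounds; inactive means the rest.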
# Columns and labels:
# [1] = yeast TOR pathway RPL19A-GFP modulators, primary screen, cell-based, S. cerevisiae, multiplex flow cytometry (AID 1862; in the data active means percent of DMSO control GFP below about 86%;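 further: lower values mimic rapamycin by blocking the RPL19A rise seen in DMSO cells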); settings: S. cerevisiae RPL19A-GFP strain, flow cytometry fluorescence, 3 h; at 10 µM; stronger effect = lower value
# [2] = modulators of MEP2-GFP levels in yeast, primary screen, S. cerevisiae, multiplex flow cytometry (AID 1867;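 active means GFP response, as percent of the DMSO control, above the screen-wide mean plus 3 SD, about 139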;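 further: median GFP channel fluorescence of barcode-gated MEP2-GFP cells measured by flow cytometry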); settings: S. cerevisiae MEP2-GFP strain, 3 h, at 10 µM, stronger effect = higher value, 100% means same as DMSO wells
# [3] = modulators of CIT2-GFP expression in yeast, primary screen, S. cerevisiae, GFP fusion, multiplex flow cytometry (AID 1870;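 active means percent response above a set limit, the screen-wide mean plus 3 SD, cut at about 130% in these data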;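 further: barcoded CIT2-GFP strain pooled with four other GFP strains with rapamycin as positive control; median GFP fluorescence per well over plate mean of DMSO wells so 100% = DMSO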); settings: 3 h, at 10 µM, stronger effect = higher value
# [4] = modulators of LAP4-GFP expression in yeast, primary screen, S. cerevisiae, multiplex flow cytometry (AID 1873;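 active means GFP signal, as percent of the solvent control, above the screen mean plus 3 SD, about 149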); settings: 3 h, at 10 µM, stronger effect = higher value
# [5] = modulators of AGP1-GFP expression in yeast TOR pathway, primary screen, cell-based, multiplex flow cytometry, S. cerevisiae (AID 1887;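 active means GFP signal above the screen-wide mean plus 3 SD, that is over about 124.5% of the solvent control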;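 further: AGP1-GFP fusion strain of S. cerevisiae within a five-strain barcoded multiplex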); settings: 3 h, at 10 µM, stronger effect = higher value
# [6] = RPL19A-GFP modulators, yeast TOR pathway, confirmation, cell-based, S. cerevisiae, flow cytometry, cherry picks, mother/daughter gates (AID 2270;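 active means GFP response below 50% of the DMSO control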); settings: S. cerevisiae RPL19A-GFP strain, 3 h, at 10 µM, stronger effect = lower value, 100 = same GFP as DMSO wells
# [7] = LAP4-GFP expression modulators in yeast, confirmation, cell-based, cherry picks, flow cytometry, mother/daughter gates (AID 2271;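 active means GFP response above 150% of the DMSO control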;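 further: ratio of sample to DMSO plate mean so 100% equals DMSO level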); settings: S. cerevisiae LAP4-GFP strain, 3 h, at 10 µM, stronger effect = higher value, 100 means same as DMSO control
# [8] = modulators of MEP2-GFP levels in yeast, confirmation, S. cerevisiae, flow cytometry GFP, cherry picks (AID 2272;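 active means GFP response above 150% of the DMSO control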;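 further: ratio of well signal to plate DMSO mean so 100% equals DMSO level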); settings: S. cerevisiae MEP2-GFP strain, 3 h, at 10 µM, stronger effect = higher value
# [9] = modulators of CIT2-GFP expression in yeast, confirmation, S. cerevisiae, GFP fusion, cherry picks, mother/daughter gates (AID 2274;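 active means GFP response above 150% of the DMSO level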); settings: S. cerevisiae CIT2-GFP strain, flow cytometry, 3 h, at 10 µM, stronger effect = higher value
# [10] = inhibitors of CD8+ T cell-vesicle binding, pilot screen, LFA-1/ICAM-1 modulator project, MLPCN validation set, flow cytometry (AID 2523;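 active means response below a set limit, under 55% cells CD8-positive and vesicle-bound, and CD8 cells' 90th-percentile brightness under 279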;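 on vesicle binding response: mean PE anti-B7-1 fluorescence of CD8+ cells relative to row control; 100% = QL9-loaded vesicles with DMSO vehicle in the same plate row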); settings: 2C mouse CD8+ T cells, at 7 µM, stronger effect = lower value; double positive events: measured here: CD8+/vesicle+ event percentage
# [11] = biological target: Integrin beta-1 (Homo sapiens) + Integrin alpha-4 (Homo sapiens) (UniProt P13612+P05556); test: inhibition of HUTS-21 binding to VLA-4, pilot screen, VLA-4 allosteric modulator project, U937 cells, HUTS-21 mAb, flow cytometry, validation set (AID 2674;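 active means inhibition above 50%, about 3 SD of the validation set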;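 further: antibody binding induced by the VLA-4 ligand LDV present at three times its Kd; 0% = LDV ligand with antibody and no compound and 100% = antibody without LDV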); settings: HUTS-21 LIBS mAb binding, at 6.7 µM, stronger effect = higher value, binding induced by LDV ligand
# Chain of Integrin beta-1 (Homo sapiens) + Integrin alpha-4 (Homo sapiens) (P05556 whole entry, looked up): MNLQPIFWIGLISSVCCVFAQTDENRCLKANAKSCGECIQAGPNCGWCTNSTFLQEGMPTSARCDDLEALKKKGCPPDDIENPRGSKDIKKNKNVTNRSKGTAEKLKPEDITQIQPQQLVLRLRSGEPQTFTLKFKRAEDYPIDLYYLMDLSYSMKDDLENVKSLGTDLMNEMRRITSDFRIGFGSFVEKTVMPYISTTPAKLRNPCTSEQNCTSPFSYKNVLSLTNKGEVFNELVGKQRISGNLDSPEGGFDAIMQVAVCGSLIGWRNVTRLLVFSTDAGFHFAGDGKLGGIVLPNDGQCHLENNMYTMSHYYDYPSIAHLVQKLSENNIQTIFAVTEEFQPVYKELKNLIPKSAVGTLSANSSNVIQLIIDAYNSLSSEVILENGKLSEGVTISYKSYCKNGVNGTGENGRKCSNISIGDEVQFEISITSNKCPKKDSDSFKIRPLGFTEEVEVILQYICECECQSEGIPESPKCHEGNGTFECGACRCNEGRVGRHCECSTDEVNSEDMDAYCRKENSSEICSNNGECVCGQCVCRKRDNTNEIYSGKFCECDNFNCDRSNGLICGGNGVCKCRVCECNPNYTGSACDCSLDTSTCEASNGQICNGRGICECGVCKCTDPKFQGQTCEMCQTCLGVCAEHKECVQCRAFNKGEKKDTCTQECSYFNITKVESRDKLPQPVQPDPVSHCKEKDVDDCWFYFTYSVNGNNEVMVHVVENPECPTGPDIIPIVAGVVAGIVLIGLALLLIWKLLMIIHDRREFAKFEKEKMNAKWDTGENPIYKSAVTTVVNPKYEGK
# Chain of Integrin beta-1 (Homo sapiens) + Integrin alpha-4 (Homo sapiens) (P13612 whole entry, looked up): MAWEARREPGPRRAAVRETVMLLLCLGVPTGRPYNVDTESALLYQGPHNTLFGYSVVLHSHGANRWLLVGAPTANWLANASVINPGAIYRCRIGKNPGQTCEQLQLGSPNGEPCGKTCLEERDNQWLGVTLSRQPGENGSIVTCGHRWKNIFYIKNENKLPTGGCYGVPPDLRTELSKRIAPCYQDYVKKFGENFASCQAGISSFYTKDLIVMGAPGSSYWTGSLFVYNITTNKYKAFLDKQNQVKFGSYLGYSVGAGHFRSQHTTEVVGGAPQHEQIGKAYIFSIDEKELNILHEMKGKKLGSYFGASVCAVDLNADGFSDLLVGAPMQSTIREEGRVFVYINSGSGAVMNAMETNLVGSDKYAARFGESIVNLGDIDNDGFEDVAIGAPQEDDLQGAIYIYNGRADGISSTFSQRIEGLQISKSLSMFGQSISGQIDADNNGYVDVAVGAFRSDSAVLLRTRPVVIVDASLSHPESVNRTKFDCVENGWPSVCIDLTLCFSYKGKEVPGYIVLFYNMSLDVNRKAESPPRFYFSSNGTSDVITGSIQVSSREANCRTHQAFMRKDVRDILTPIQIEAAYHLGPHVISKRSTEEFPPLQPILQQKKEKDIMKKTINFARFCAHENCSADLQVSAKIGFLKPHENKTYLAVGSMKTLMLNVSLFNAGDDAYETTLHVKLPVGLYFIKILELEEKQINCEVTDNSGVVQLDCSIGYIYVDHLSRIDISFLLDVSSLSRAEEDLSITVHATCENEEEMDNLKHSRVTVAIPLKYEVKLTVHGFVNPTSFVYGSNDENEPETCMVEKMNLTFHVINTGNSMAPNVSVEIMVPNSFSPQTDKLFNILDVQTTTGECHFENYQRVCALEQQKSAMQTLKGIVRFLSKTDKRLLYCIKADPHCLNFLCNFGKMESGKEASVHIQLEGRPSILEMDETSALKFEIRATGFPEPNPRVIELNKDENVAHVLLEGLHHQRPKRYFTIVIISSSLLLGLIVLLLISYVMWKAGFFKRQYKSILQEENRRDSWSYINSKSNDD
# [12] = superoxide lowering in aged yeast cells, pilot screen, validation compound set (AID 2706;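 active means superoxide response below 65% of plate, a cut near 3 SD across the whole screen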;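 further: yeast exposed to compound for one week at 30 degrees C before staining; 100% = mean of all compound wells on the same plate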); settings: S. cerevisiae aging, superoxide DHE fluorescence; at 10 µM; stronger effect = lower value
# [13] = biological target: Beta-adrenergic receptor kinase 1 (Homo sapiens) (UniProt P25098); test: GRK2 binders displacing RNA aptamer, biochemical, validation, human GRK2, bead flow cytometry (AID 488806;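 active means aptamer binding inhibition above 30%, about 3 SD of noise from non-fluorescent compounds; inactive means inhibition at or below 30%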); settings: bead-bound GRK2, FAM-aptamer displacement, at 10 µM, stronger effect = higher value
# Chain of Beta-adrenergic receptor kinase 1 (Homo sapiens) (P25098 whole entry, looked up): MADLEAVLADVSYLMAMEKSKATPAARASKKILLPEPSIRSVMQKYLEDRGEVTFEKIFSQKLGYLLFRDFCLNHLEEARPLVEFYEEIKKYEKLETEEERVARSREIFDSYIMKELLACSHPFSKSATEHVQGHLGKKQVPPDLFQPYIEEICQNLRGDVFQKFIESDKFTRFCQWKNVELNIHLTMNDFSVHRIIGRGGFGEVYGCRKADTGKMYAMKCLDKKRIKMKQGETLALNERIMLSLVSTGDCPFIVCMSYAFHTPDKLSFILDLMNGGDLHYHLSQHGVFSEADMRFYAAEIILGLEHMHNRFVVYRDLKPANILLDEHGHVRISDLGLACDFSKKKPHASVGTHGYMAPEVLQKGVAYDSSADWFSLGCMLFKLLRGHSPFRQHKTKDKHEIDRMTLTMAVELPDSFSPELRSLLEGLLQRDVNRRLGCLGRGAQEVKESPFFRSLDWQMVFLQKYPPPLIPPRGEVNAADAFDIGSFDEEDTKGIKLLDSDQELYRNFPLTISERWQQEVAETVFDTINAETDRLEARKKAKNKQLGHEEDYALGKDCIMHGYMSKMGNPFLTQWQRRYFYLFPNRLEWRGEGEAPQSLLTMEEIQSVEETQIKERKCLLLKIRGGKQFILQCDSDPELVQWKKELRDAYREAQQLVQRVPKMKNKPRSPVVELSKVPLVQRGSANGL
# [14] = biological target: Beta-2 adrenergic receptor (Homo sapiens) (UniProt P07550); test: beta2AR agonists driving receptor internalization, pilot screen, cell-based, FAP fluorogen, flow cytometry, validation set (AID 504459); settings: Am2.2-beta2AR cells, FAP surface receptor flow cytometry; at 10 µM; stronger effect = higher value;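 further: agonist-driven loss of surface beta2AR via internalization measured by FAP dye flow cytometry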
# Chain of Beta-2 adrenergic receptor (Homo sapiens) (P07550 whole entry, looked up): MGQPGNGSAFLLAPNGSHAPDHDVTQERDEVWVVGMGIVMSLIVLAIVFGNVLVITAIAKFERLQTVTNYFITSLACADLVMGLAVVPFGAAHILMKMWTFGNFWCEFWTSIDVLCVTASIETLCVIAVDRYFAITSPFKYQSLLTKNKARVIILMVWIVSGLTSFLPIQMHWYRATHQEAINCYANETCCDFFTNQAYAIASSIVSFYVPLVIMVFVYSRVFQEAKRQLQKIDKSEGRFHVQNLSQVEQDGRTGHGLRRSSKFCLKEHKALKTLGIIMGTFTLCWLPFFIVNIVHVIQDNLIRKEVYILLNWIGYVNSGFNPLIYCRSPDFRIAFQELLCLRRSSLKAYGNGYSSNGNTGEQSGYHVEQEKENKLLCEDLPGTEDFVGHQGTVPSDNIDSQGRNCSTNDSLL
# [15] = biological target: AP-2 complex subunit beta (Homo sapiens) (UniProt P63010); test: inhibitors of arrestin peptide binding to AP2, pilot screen, biochemical, validation set, GST-AP2 beads, flow cytometry (AID 504541;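 active means inhibition above 54%, about 3 SD of non-fluorescent compounds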;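 further: AP2 carries R879A mutation and is captured from E. coli lysate; bead-bound FITC arrestin peptide fluorescence measuring arrestin peptide binding to AP2; 0% = DMSO wells and 100% = excess unlabeled arrestin peptide control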); settings: FITC arrestin peptide, at 10 µM, stronger effect = higher value, AP2 beta2 appendage fragment, R879A mutant
# Chain of AP-2 complex subunit beta (Homo sapiens) (P63010 whole entry, looked up, the tested form may be a part, one chain of several): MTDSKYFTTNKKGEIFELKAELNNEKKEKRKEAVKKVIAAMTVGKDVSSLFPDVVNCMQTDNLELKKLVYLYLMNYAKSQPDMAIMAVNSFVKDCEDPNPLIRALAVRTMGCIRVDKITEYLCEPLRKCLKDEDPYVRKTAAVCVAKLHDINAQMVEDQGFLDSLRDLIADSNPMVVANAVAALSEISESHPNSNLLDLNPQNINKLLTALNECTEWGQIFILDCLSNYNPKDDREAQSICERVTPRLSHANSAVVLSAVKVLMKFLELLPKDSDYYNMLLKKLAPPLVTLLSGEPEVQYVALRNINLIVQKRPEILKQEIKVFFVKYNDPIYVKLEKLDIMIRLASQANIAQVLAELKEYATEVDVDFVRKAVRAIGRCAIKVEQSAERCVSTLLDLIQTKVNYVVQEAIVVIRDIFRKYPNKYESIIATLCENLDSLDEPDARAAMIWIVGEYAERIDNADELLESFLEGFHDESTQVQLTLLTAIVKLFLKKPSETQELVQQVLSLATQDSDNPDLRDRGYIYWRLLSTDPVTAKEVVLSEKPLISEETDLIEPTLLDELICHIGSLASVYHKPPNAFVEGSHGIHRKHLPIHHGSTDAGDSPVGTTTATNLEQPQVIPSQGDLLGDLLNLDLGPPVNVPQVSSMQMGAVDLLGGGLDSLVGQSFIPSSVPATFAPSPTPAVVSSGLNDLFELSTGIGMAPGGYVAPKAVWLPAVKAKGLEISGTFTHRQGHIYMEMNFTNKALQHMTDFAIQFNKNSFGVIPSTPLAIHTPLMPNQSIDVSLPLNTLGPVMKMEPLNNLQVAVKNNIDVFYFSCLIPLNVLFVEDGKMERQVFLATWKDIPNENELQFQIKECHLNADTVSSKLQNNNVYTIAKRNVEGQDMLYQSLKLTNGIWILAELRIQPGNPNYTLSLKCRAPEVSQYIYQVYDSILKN
# [16] = yeast V-ATPase proton transport modulators, S. cerevisiae, pHLuorin, HTS validation (AID 504600; in the data active means response above about 15%;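 further: plate controls were DMSO for no effect and reference compound for full effect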); settings: S. cerevisiae pHLuorin cytosolic pH, at 10 µM, stronger effect = higher value
# [17] = tested on: anti-desmoglein-3 scFv antibody binding to human DSG3; test: inhibitors of anti-DSG3 scFv binding to DSG3, pilot screen, biochemical, validation compound set, bead-based, flow cytometry (AID 588368;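 active means binding below the plate cutoff, the plate median minus 3 SD, with a reading above zero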;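 further: signal is the median channel fluorescence of bead-bound GFP antibody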); settings: Protein G beads, DSG3-Fc, scFv-GFP binding, at 10 µM, stronger effect = lower value
# [18] = inhibitors of fungal efflux pumps CDR1, CDR2, MDR1, pilot screen, validation compound set, multiplex, phenotypic (AID 588506;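 active means efflux inhibition above 0.42, the validation set average plus 4 SD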;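 further: Nile Red retained in cells so higher fluorescence means more efflux inhibition; 0 = negative control wells and 1 = enniatin B 25 µM full block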); settings: S. cerevisiae pump-expressing triplex, Nile Red efflux flow cytometry; at 10 µM; stronger effect = higher value; the pumps come from Candida albicans
# [19] = biological target: ATP-binding cassette sub-family B member 6 (Homo sapiens) (UniProt Q9NP58); test: ABCB6 transporter inhibitors, pilot screen, K562-ABCB6 cells, flow cytometry, validation set (AID 588550;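 active means inhibition above the screen-wide mean plus 3 SD, about 51%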;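 further: 0% = DMSO wells and 100% = benzethonium chloride 70 µM positive control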); settings: K562-ABCB6 porphyrin accumulation, 1 h, at 10 µM, stronger effect = higher value
# Chain of ATP-binding cassette sub-family B member 6 (Homo sapiens) (Q9NP58 whole entry, looked up): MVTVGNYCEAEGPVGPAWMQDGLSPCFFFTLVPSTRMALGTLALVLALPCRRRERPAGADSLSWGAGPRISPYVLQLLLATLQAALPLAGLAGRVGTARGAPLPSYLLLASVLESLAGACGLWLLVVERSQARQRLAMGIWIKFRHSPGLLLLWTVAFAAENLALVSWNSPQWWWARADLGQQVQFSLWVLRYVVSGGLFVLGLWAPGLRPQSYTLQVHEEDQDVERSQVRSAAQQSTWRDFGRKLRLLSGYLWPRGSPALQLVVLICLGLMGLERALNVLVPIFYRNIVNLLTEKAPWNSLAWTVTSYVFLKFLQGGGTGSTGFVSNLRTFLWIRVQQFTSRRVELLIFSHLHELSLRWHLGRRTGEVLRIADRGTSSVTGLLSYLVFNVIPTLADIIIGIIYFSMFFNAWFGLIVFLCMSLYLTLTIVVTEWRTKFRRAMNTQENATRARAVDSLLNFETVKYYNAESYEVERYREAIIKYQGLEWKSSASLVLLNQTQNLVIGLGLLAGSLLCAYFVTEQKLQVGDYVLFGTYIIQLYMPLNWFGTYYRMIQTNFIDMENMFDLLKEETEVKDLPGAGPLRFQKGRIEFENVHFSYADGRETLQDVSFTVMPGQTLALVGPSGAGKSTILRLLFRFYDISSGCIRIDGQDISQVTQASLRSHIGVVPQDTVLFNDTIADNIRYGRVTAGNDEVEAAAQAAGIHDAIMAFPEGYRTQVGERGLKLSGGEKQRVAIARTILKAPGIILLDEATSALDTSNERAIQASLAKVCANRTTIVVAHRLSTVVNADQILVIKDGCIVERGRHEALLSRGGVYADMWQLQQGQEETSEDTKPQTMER
# [20] = promoters of myeloid differentiation in arrested cells, primary screen, cell-based, GFP/MAC1 double positive, flow cytometry, validation set (AID 588685;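 active means differentiation response of at least 50%, scaled between solvent and reference control, from cells with both markers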;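 further: compound exposure lasts four days before antibody staining and flow analysis; 0% = DMSO wells and 100% = 5 µM fulvestrant positive control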); settings: ER-HoxA9 marrow cells, stronger effect = higher value, normalized: vehicle 0, fulvestrant 100
# [21] = measured here: daughter cell gate
# [22] = measured here: mother cell gate
# [23] = measured here: daughter cell gate response
# [24] = measured here: mother cell gate response
compound,measurement,setting,value
CC(=O)OCC(=O)[C@H]1CC[C@H]2[C@@H]3CCC4=CC(=O)CC[C@]4(C)[C@H]3CC[C@]12C,percent of DMSO control GFP,[1],89.1% (inactive)
same,GFP response vs DMSO,[2],103% (inactive)
same,percent response of DMSO control,[3],108% (inactive)
same,GFP response vs DMSO,[4],73.2% (inactive)
same,"GFP response, % of DMSO",[5],86.3% (inactive)
same,GFP response vs DMSO,[6],95.8% (inactive)
same,GFP response vs DMSO,[6]; [21],96.7%
same,GFP response vs DMSO,[6]; [22],96.5%
same,GFP response relative to DMSO,[7],103% (inactive)
same,GFP response relative to DMSO,[7]; [23],99.3%
same,GFP response relative to DMSO,[7]; [24],106%
same,GFP response vs DMSO,[8],97.5% (inactive)
same,"GFP response, % of DMSO",[9],97.8% (inactive)
same,"GFP response, % of DMSO",[9]; [21],98.3%
same,"GFP response, % of DMSO",[9]; [22],99.1%
same,double positive events,[10],52.1%
same,vesicle binding response,[10],113% (inactive)
same,inhibition,[11],-1.3% (inactive)
same,superoxide response (% of plate),[12],119% (inactive)
same,aptamer binding inhibition,[13],-1% (inactive)
same,response,[14],-16.7% (inactive)
same,inhibition,[15],-3.8% (inactive)
same,response,[16],-1.21% (inactive)
same,binding (% of control),[17],105% (inactive)
same,efflux inhibition (fraction of control),[18],-0.28 (inactive)
same,inhibition,[19],8% (inactive)
same,differentiation response,[20],-1.64% (inactive)
C[C@]12CCC(=O)C=C1[C@H](O)C[C@@H]1[C@@H]2[C@@H](O)C[C@@]2(C)[C@H]1CC[C@]2(O)C(=O)CO,percent of DMSO control GFP,[1],106% (inactive)
same,GFP response vs DMSO,[2],105% (inactive)
same,percent response of DMSO control,[3],102% (inactive)
same,GFP response vs DMSO,[4],102% (inactive)
same,"GFP response, % of DMSO",[5],107% (inactive)
same,GFP response vs DMSO,[6],99.1% (inactive)
same,GFP response vs DMSO,[6]; [21],99.1%
same,GFP response vs DMSO,[6]; [22],99.2%
same,GFP response relative to DMSO,[7],97.7% (inactive)
same,GFP response relative to DMSO,[7]; [23],97.9%
same,GFP response relative to DMSO,[7]; [24],95.6%
same,GFP response vs DMSO,[8],99.5% (inactive)
same,"GFP response, % of DMSO",[9],102% (inactive)
same,"GFP response, % of DMSO",[9]; [21],104%
same,"GFP response, % of DMSO",[9]; [22],101%
same,double positive events,[10],63.9%
same,vesicle binding response,[10],182% (inactive)
same,inhibition,[11],-10.5% (inactive)
same,superoxide response (% of plate),[12],98.9% (inactive)
same,aptamer binding inhibition,[13],2% (inactive)
same,response,[14],6.38% (inactive)
same,inhibition,[15],-21.5% (inactive)
same,response,[16],1.8% (inactive)
same,binding (% of control),[17],104% (inactive)
same,efflux inhibition (fraction of control),[18],-0.05 (inactive)
same,inhibition,[19],3% (inactive)
same,differentiation response,[20],5.67% (inactive)
COc1ccc(C(=O)NCC2OCCc3ccccc32)cc1 (stereo unspecified),percent of DMSO control GFP,[1],90% (inactive)
same,GFP response vs DMSO,[2],150% (active)
same,percent response of DMSO control,[3],120% (inactive)
same,GFP response vs DMSO,[4],107% (inactive)
same,"GFP response, % of DMSO",[5],107% (inactive)
same,GFP response vs DMSO,[6],96.4% (inactive)
same,GFP response vs DMSO,[6]; [21],97.1%
same,GFP response vs DMSO,[6]; [22],97.2%
same,GFP response relative to DMSO,[7],103% (inactive)
same,GFP response relative to DMSO,[7]; [23],102%
same,GFP response relative to DMSO,[7]; [24],104%
same,GFP response vs DMSO,[8],102% (inactive)
same,"GFP response, % of DMSO",[9],98.3% (inactive)
same,"GFP response, % of DMSO",[9]; [21],99.1%
same,"GFP response, % of DMSO",[9]; [22],97.3%
same,double positive events,[10],64.3%
same,vesicle binding response,[10],122% (inactive)
same,inhibition,[11],-2.27% (inactive)
same,superoxide response (% of plate),[12],92.6% (inactive)
same,aptamer binding inhibition,[13],1% (inactive)
same,response,[14],-2.23% (inactive)
same,inhibition,[15],7.24% (inactive)
same,response,[16],-0.15% (inactive)
same,binding (% of control),[17],103% (inactive)
same,efflux inhibition (fraction of control),[18],-0.28 (inactive)
same,inhibition,[19],4% (inactive)
same,differentiation response,[20],2.46% (inactive)
